Measured values published in the supplement of paper PMC12808144.
Unmarked numbers belong to inactive results.

System: Mel-DCC-11-R
Assay: cell viability relative to DMSO control (fraction of DMSO control); higher = less cytotoxic, active = 0.8 or less
Details: 1 µM; 120 h; vemurafenib co-treatment 0 µM
Description: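 Same 315-drug TargetMol library at 1 µM in duplicate, 120 h, ATPlite luminescence normalised to DMSO controls, on the vemurafenib-resistant subline Mel-DCC-11-R cultured alone or with 8 µM vemurafenib co-treatment (Mel-DCC-11-R + V).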

In order of falling cell viability:
1. CN(C)C(=O)c1cc2cnc(Nc3ccc(N4CCNCC4)cn3)nc2n1C1CCCC1 [Ribociclib]  1.25
2. C[C@H](Nc1ncnc2nc[nH]c12)c1cc2cccc(Cl)c2c(=O)n1-c1ccccc1 [Duvelisib]  1.21
3. N#CC1(c2ccc(NC(=O)c3cccnc3NCc3ccncc3)cc2)CCCC1 [Apatinib]  1.14
4. CS(=O)(=O)CCNCc1ccc(-c2ccc3ncnc(Nc4ccc(OCc5cccc(F)c5)c(Cl)c4)c3c2)o1.Cc1ccc(S(=O)(=O)O)cc1.Cc1ccc(S(=O)(=O)O)cc1.O [Lapatinib ditosylate monohydrate]  1.14
5. Cc1ccc(-c2ncc(Cl)cc2-c2ccc(S(C)(=O)=O)cc2)cn1 [Etoricoxib]  1.11
6. CNC(=O)c1c(C)oc2cc(Oc3ncnc4cc(OC)c(OC)cc34)ccc12 [Fruquintinib]  1.09
7. [Cl][Pt+2][Cl] [Cisplatin]  1.08
8. CCN(CC)CCNC(=O)c1c(C)[nH]c(/C=C2\C(=O)Nc3ccc(F)cc32)c1C.C[C@@H](CC(=O)O)C(=O)O [Sunitinib Malate]  1.08
9. COc1cc(N2CCC(N3CCN(C)CC3)CC2)ccc1Nc1ncc(Cl)c(Nc2ccccc2P(C)(C)=O)n1 [Brigatinib]  1.08
10. CC[C@H](Nc1ncnc2[nH]cnc12)c1nc2cccc(F)c2c(=O)n1-c1ccccc1 [Idelalisib]  1.07
11. CN(C)C/C=C/C(=O)Nc1cc2c(Nc3ccc(F)c(Cl)c3)ncnc2cc1O[C@H]1CCOC1.O=C(O)/C=C\C(=O)O.O=C(O)/C=C\C(=O)O [Afatinib Dimaleate]  1.03
12. Nc1cccc2c1C(=O)N(C1CCC(=O)NC1=O)C2=O (stereo not given) [Pomalidomide]  1
13. CCCc1cc(C)[nH]c(=O)c1CNC(=O)c1cc(-c2ccnc(N3CCN(C)CC3)c2)cc2c1cnn2C(C)C  0.999
14. CCOC(N)=O [Urethane]  0.987
15. C[C@]12CC[C@@H]3c4ccc(O)cc4C[C@@H](CCCCCCCCCS(=O)CCCC(F)(F)C(F)(F)F)[C@H]3[C@@H]1CC[C@@H]2O (stereo not given in full) [Fulvestrant]  0.987
16. CC1=C(CC(=O)O)c2cc(F)ccc2/C1=C\c1ccc(S(C)=O)cc1 (stereo not given) [Sulindac]  0.986
17. CN1[C@@H]2CCC[C@H]1C[C@@H](NC(=O)c1nn(C)c3ccccc13)C2.Cl [Granisetron hydrochloride]  0.924
18. COc1ccc([C@@H]2CC(=O)c3c(O)cc(O)cc3O2)cc1O [Hesperetin]  0.891
19. COc1ccc2cc1Oc1ccc(cc1)C[C@H]1c3cc(c(OC)cc3CCN1C)Oc1c(OC)c(OC)cc3c1[C@H](C2)N(C)CC3 [Tetrandrine]  0.886
20. COC(=O)[C@]12CCC(C)(C)C[C@H]1[C@H]1C(=O)C=C3[C@@]4(C)C=C(C#N)C(=O)C(C)(C)[C@@H]4CC[C@@]3(C)[C@]1(C)CC2 [Bardoxolone Methyl]  0.833

Same assay, conditions: 1 µM; 120 h; vemurafenib co-treatment 8 µM

In order of falling cell viability:
1. [Cl][Pt+2][Cl] [Cisplatin]  1.28
2. Nc1cccc2c1C(=O)N(C1CCC(=O)NC1=O)C2=O (stereo not given) [Pomalidomide]  1.25
3. CN(C)C(=O)c1cc2cnc(Nc3ccc(N4CCNCC4)cn3)nc2n1C1CCCC1 [Ribociclib]  1.21
4. N#CC1(c2ccc(NC(=O)c3cccnc3NCc3ccncc3)cc2)CCCC1 [Apatinib]  1.13
5. CN1[C@@H]2CCC[C@H]1C[C@@H](NC(=O)c1nn(C)c3ccccc13)C2.Cl [Granisetron hydrochloride]  1.07
6. Cc1ccc(-c2ncc(Cl)cc2-c2ccc(S(C)(=O)=O)cc2)cn1 [Etoricoxib]  1.06
7. CNC(=O)c1c(C)oc2cc(Oc3ncnc4cc(OC)c(OC)cc34)ccc12 [Fruquintinib]  1.05
8. COc1ccc2cc1Oc1ccc(cc1)C[C@H]1c3cc(c(OC)cc3CCN1C)Oc1c(OC)c(OC)cc3c1[C@H](C2)N(C)CC3 [Tetrandrine]  1.05
9. COc1ccc([C@@H]2CC(=O)c3c(O)cc(O)cc3O2)cc1O [Hesperetin]  1.05
10. CC1=C(CC(=O)O)c2cc(F)ccc2/C1=C\c1ccc(S(C)=O)cc1 (stereo not given) [Sulindac]  1.03
11. CCOC(N)=O [Urethane]  1
12. CC[C@H](Nc1ncnc2[nH]cnc12)c1nc2cccc(F)c2c(=O)n1-c1ccccc1 [Idelalisib]  0.961
13. CCN(CC)CCNC(=O)c1c(C)[nH]c(/C=C2\C(=O)Nc3ccc(F)cc32)c1C.C[C@@H](CC(=O)O)C(=O)O [Sunitinib Malate]  0.927
14. CCCc1cc(C)[nH]c(=O)c1CNC(=O)c1cc(-c2ccnc(N3CCN(C)CC3)c2)cc2c1cnn2C(C)C  0.88
15. COc1cc(N2CCC(N3CCN(C)CC3)CC2)ccc1Nc1ncc(Cl)c(Nc2ccccc2P(C)(C)=O)n1 [Brigatinib]  0.867
16. C[C@H](Nc1ncnc2nc[nH]c12)c1cc2cccc(Cl)c2c(=O)n1-c1ccccc1 [Duvelisib]  0.864
17. CS(=O)(=O)CCNCc1ccc(-c2ccc3ncnc(Nc4ccc(OCc5cccc(F)c5)c(Cl)c4)c3c2)o1.Cc1ccc(S(=O)(=O)O)cc1.Cc1ccc(S(=O)(=O)O)cc1.O [Lapatinib ditosylate monohydrate]  0.823
18. C[C@]12CC[C@@H]3c4ccc(O)cc4C[C@@H](CCCCCCCCCS(=O)CCCC(F)(F)C(F)(F)F)[C@H]3[C@@H]1CC[C@@H]2O (stereo not given in full) [Fulvestrant]  0.809

With `CN(C)C/C=C/C(=O)Nc1cc2c(Nc3ccc(F)c(Cl)c3)ncnc2cc1O[C@H]1CCOC1.O=C(O)/C=C\C(=O)O.O=C(O)/C=C\C(=O)O` [Afatinib Dimaleate] the cell viability was 0.766 (active).
In the case of `COC(=O)[C@]12CCC(C)(C)C[C@H]1[C@H]1C(=O)C=C3[C@@]4(C)C=C(C#N)C(=O)C(C)(C)[C@@H]4CC[C@@]3(C)[C@]1(C)CC2` [Bardoxolone Methyl], the cell viability is reported as 0.578 (active).
